Data: PubChem BioAssay AID1347075 (National Center for Advancing Translational Sciences (NCATS), 2019)
Hit rate of the full screen: of about 400,000 compounds, about 5,500 (1.4%) were called active. Another 9% or so got no clear call; they are omitted. This is one part of a sample in which actives are shown more often than they occur. Unmarked numbers belong to inactive results. Calls come from the whole dose curve; as a rule, active = well fitted cell-killing curve with a large enough effect; inconclusive = small, poorly fitted or top-dose-only effect, or effect the other way; inactive = flat fitted curve, though single readings scatter.

experiment: qHTS assay for MDR1-selective chemotherapeutics: Primary screen using the parental adenocarcinoma cell KB-3-1; conditions: KB-3-1 viability, CellTiter-Glo ATP luminescence, 72 h; series mostly up to 46.1 µM; activity change, negative = cytotoxic: at the top concentration; note: nearly all actives have a fitted effect of over 60% in size
In short: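 Screening of KB-3-1 cells (DMEM, 10% FBS, phenol-red free) ran from lowest to highest compound concentration; after 72 h at 37 °C viability was read luminescently and curves fitted.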
% is set by controls: 0 for no effect and ±100 for the full control effect; potency is the fitted concentration of half-maximal effect.

Row | SMILES | Potency | activity change, negative = cytotoxic [%]
1 | Cc1cc(O)c(C(c2ccccc2)N2CCN(c3ccccc3F)CC2)c(=O)n1Cc1ccco1 (centres undefined) |  | 10.2
2 | Cn1c(=O)c2c(ncn2CC(=O)Nc2cccc(C(F)(F)F)c2)n(C)c1=O |  | -2.81
3 | CCOc1ccc(CNC(=O)c2cccc(Nc3nc4ccccc4n4nnnc34)c2)cc1OC |  | -1.42
4 | COc1ccccc1NC(=O)c1cc(S(=O)(=O)NCCc2ccccc2)ccc1F |  | 1.79
5 | CN(C)c1ccc(/C=N\Nc2ccc([N+](=O)[O-])cc2[N+](=O)[O-])cc1Cl |  | 7.3
6 | Cc1ccc(C(=O)N2c3ncnn3C3(CCCCC3)[C@@H]3CCCC[C@@H]32)cc1 |  | -1.33
7 | CCOc1ccc(Br)cc1CSC(=N)N | 23.1 µM (active) | 
8 | COc1ccccc1C(=O)Nc1ccc(C)c(S(=O)(=O)N2CCCCC2)c1 |  | 0
9 | COc1cc(C(=O)Nc2ccc(OCc3cc(=O)n4ccc(C)cc4n3)cc2)cc(OC)c1OC |  | 0.04
10 | CCCc1ccc(OCc2ccc(C(=O)N/N=C/c3cccc([N+](=O)[O-])c3)o2)c(OC)c1 | 18.4 µM (active) | 
11 | O=[N+]([O-])c1ccc(/C=C/c2ccc3cccnc3c2)cc1 |  | -25.6
12 | O=C(NCc1ccccc1)C(=O)NCC(c1ccco1)S(=O)(=O)c1ccc(Cl)cc1 (centres undefined) |  | -21.5
13 | O=C(CCl)Nc1cccc(CP(=O)(c2ccccc2)c2ccccc2)c1 | 13 µM (active) | 
14 | Oc1ccccc1-c1nc(/C=C/c2ccc(F)cc2)no1 |  | -0.486
15 | Cc1ccc(-c2nn(CCC(=O)Nc3ccc(Cl)c(Cl)c3)c(=O)c3ccccc23)cc1 |  | 2.54
16 | CCOc1ccc(-n2c(SCC(=O)Nc3cc(C(=O)O)ccc3Cl)nc3ccccc3c2=O)cc1 |  | -4.78
17 | Cc1cccc(-c2nc(SCC(=O)Nc3cc(C)on3)c3c(=O)n(C)c(=O)n(C)c3n2)c1 |  | 17.7
18 | Cc1ccc2c(c1)c1c(c(=O)n(-c3ccccc3)c(=O)n1CC(=O)c1ccc(Cl)cc1)n2C |  | 5.37
19 | COc1ccccc1-n1c(-c2ccc(C)cc2)cn2c3c(=O)n(C)c(=O)n(C)c3nc12 |  | 16.8
20 | Cc1cccc(-c2nnc(SCC(=O)N3CCCc4ccccc43)o2)c1 |  | 0.542
21 | Cc1cccc(NC(=O)c2nc(S(=O)(=O)Cc3ccccc3)ncc2Cl)c1 | 5.8 µM (active) | 
22 | COc1ccccc1/C=N/N1CCN(Cc2ccccc2Cl)CC1 |  | -4.62
23 | Fc1ccc2nc(-c3ccccc3)nc(SCc3nnc(-c4ccccc4)o3)c2c1 |  | 15.5
24 | CCCn1ccc2c(OCC(=O)NCc3ccc(F)cc3)cccc2c1=O |  | 2.13
25 | Cc1ccc(S(=O)(=O)CCC(=O)OCC(=O)N(C)Cc2ccccc2)cc1 |  | 11

Row | SMILES | Potency | activity change, negative = cytotoxic [%]
26 | O=S(=O)(Cc1ccc(Cl)cc1Cl)c1ccc(Cl)cc1 | 1.64 µM (active) | 
27 | CCN(C(=O)CSc1nnc(C)n2c1cc1occc12)c1ccccc1 |  | 12.3
28 | O=C(/C=C/c1ccc(Cl)cc1)N1CCN(c2ccccc2[N+](=O)[O-])CC1 |  | 6.08
29 | Cc1ccc(N(C)C(=O)C2CCN(S(=O)(=O)c3ccc4c(c3)CCCN4C(=O)C3CCC3)CC2)cc1 |  | 17.9
30 | CCOc1ccccc1N1CCN(C(=O)c2ccc3[nH]c(C)c(C)c3c2)CC1 | 8.2 µM (active) | 
31 | O=C(CSc1nc2c(c(=O)[nH]1)CN(Cc1ccc(F)cc1)CC2)Nc1ccccc1Cl |  | -1.45
32 | Cc1oc(C)c2c(=O)cc(-c3ccc4c(c3)OCO4)cc(OC(=O)c3ccc(Cl)cc3)c12 |  | 5.96
33 | CC(C)(C)n1nc(Cc2cccc3ccccc23)c(C#N)c1N |  | -23.1
34 | COc1ccc(CCN2C(=O)N(c3cccc(OC)c3)C(=O)C2CC(=O)Nc2ccccc2)cc1 (centres undefined) |  | 0
35 | O=C(CSc1nnc(CNC(=O)c2ccccc2)n1-c1ccc(F)cc1)Nc1ccccc1F |  | 0.161
36 | CCN(CC)CCCC(C)n1c2nc(=O)[nH]c(=O)c-2nc2cc(Cl)ccc21 (centres undefined) | 6.51 µM (active) | 
37 | N#CCSc1nc(-c2ccccc2)nc2ccc(F)cc12 |  | -4.14
38 | C[n+]1ccc(/C=C/c2c[nH]c3ccccc23)cc1 | 1.16 µM (active) | 
39 | CN(C)C1=C2C=CC=CC2/C(=C2/C=Cc3ccccc32)C=C1 (centres undefined) |  | -5.52
40 | Cc1ccc(-c2cc(=O)c3ccc(F)cc3[nH]2)cc1 |  | 0
41 | CCN(CC)S(=O)(=O)c1ccc(N(C)CCc2ccc(OC)c(OC)c2)nc1 |  | -18.5
42 | CCN1CCC(N(Cc2ccc(F)cc2)C(=O)Nc2cc(C)ccc2C)CC1 |  | -5.29
43 | Cc1ccc(CCC(=O)Nc2ncc(Cc3cc(Cl)ccc3Cl)s2)o1 | 1.16 µM (active) | 
44 | COc1ccc(CNC(=O)CSc2nc3ccccc3nc2Cc2ccccc2)cc1 |  | 5.2
45 | COc1ccccc1CNS(=O)(=O)c1cc(Br)cc2c1N(C(C)=O)C(C)C2 (centres undefined) |  | -14.7
46 | Cc1cc(C)n2ncc(C(=O)N3CCCC3)c2n1 |  | 5.58
47 | Cc1ccc(S(=O)(=O)N2CCN(c3nc(-n4cnc5ccccc54)nc4ccccc34)CC2)cc1 |  | 17.8
48 | Cc1ccc2cccc(NC(=O)C(C)Oc3ccc(C)c(C)c3)c2n1 (centres undefined) |  | -2.07
49 | CCOc1ccc(C(NC(=O)c2cc(OC)c(OC)c(OC)c2)c2cc(Cl)c3cccnc3c2O)cc1 (centres undefined) |  | 1.48
